Measured values as given in ChEMBL document CHEMBL2218924, “A broad activity screen in support of a chemogenomic map for kinase signalling research and drug discovery” (Biochem J, 2013).

Target: Rho-associated protein kinase 1 (Homo sapiens) (UniProt Q13464)
Details: at 1 µM

Sequence of Rho-associated protein kinase 1 (Homo sapiens) (Q13464 2-1354 limits assumed): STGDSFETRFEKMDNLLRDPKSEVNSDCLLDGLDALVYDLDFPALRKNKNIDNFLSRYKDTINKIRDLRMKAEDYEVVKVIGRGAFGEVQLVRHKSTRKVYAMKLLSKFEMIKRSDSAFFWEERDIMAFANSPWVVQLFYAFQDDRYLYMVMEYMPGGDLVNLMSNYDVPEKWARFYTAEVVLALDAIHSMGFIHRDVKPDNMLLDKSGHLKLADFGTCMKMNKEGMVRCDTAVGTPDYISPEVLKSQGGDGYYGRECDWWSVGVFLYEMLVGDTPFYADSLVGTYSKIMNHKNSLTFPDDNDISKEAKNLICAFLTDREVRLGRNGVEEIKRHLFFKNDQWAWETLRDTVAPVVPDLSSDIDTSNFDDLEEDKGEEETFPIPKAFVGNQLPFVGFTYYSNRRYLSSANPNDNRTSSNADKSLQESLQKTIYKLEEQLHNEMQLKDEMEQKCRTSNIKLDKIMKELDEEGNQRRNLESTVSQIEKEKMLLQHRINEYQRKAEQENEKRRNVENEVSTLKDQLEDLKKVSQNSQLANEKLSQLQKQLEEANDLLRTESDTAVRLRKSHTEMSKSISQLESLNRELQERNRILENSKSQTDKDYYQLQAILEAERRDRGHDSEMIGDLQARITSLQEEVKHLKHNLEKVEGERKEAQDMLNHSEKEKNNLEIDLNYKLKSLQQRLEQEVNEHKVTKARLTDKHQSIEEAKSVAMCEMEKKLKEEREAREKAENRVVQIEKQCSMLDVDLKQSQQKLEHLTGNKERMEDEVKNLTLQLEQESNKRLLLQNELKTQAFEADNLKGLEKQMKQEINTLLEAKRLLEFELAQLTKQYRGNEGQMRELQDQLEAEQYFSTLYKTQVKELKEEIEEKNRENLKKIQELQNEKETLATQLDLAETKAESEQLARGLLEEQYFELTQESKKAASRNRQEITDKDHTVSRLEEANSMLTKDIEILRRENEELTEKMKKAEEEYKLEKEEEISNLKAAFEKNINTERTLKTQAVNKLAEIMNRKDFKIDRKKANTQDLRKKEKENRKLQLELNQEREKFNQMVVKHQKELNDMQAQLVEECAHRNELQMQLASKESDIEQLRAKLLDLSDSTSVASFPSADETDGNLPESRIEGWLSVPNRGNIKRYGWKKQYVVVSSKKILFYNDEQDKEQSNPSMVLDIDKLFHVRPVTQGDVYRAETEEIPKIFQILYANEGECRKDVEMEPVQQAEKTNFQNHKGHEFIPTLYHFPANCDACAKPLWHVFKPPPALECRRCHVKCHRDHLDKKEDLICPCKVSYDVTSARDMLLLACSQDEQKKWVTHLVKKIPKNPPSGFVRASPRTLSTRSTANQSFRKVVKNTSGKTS

Q: For `COc1ccc2c(c1)c(C1=C(c3c[nH]c4ccccc34)C(=O)NC1=O)cn2CCCN(C)C`, which residual activity is on record?
A: 105%

Q: For `Nc1nc(Nc2ccc(S(N)(=O)=O)cc2)nn1C(=O)c1c(F)cccc1F`, which residual activity is on record?
A: 65%

Q: `CCCCc1c(-c2ccc(OC)cc2)[nH]c2nccnc12` was tested. Which residual activity did it give?
A: 117%

Q: Which residual activity does the source give for `Cn1c2ccccc2c2c3c(c4c5ccccc5n(CCC#N)c4c21)CNC3=O` here?
A: 98%

Q: Which residual activity does the source give for `NCCNc1ncc(C(N)=O)c(Nc2cccc(C(F)(F)F)c2)n1` here?
A: 104%

Q: `O=C1NC(=O)C(c2cn(CCCn3ccnc3)c3ccccc23)=C1Nc1ccccc1` was tested. Which residual activity did it give?
A: 120%

Q: For `COc1ccc(COc2ccc(Cc3cnc(N)nc3N)cc2OC)cc1`, which residual activity is on record?
A: 112%

Q: Which residual activity does the source give for `CN(C)S(=O)(=O)c1ccc2c(c1)/C(=C/c1cc3c([nH]1)CCCC3)C(=O)N2` here?
A: 132%

Q: How did the residual activity turn out when `O=C(Nc1nc2ccccc2n1CCN1CCOCC1)c1cccc([N+](=O)[O-])c1` was run?
A: 109%

Q: `NC(=O)c1ccc(-c2nc(-c3ccc4c(c3)OCCO4)c(-c3ccccn3)[nH]2)cc1` was tested. Which residual activity did it give?
A: 118%

Q: Which residual activity does the source give for `O=C1Nc2ccccc2/C1=C\c1c(Cl)[nH]c2ccccc12` here?
A: 121%

Q: Which residual activity does the source give for `O=c1c(-c2ccc(F)cc2)c(-c2ccncc2)[nH]n1-c1ccc(Cl)cc1` here?
A: 122%

Q: With `Oc1cccc(-c2nc(N3CCOCC3)c3oc4ncccc4c3n2)c1` as the compound, how does the residual activity read?
A: 123%

Q: With `Nc1nccc(-c2c(-c3ccc(F)cc3)ncn2C2CCNCC2)n1` as the compound, how does the residual activity read?
A: 128%

Target: Rho-associated protein kinase 1 (Homo sapiens) (UniProt Q13464)
Details: at 10 µM

Q: `N#C/C(=C\c1ccc(O)c(O)c1)C(=O)NCc1ccccc1` was tested. Which residual activity did it give?
A: 123%

Q: With `O=S(=O)(c1cccc2cnccc12)N1CCCNCC1` as the compound, how does the residual activity read?
A: 36%

Q: For `COc1ccc2c(c1)c(C1=C(c3c[nH]c4ccccc34)C(=O)NC1=O)cn2CCCN(C)C`, which residual activity is on record?
A: 124%

Q: `O=S(=O)(NCCNC/C=C/c1ccc(Br)cc1)c1cccc2cnccc12` was tested. Which residual activity did it give?
A: 29%

Q: For `Nc1nc(Nc2ccc(S(N)(=O)=O)cc2)nn1C(=O)c1c(F)cccc1F`, which residual activity is on record?
A: 16%

Q: With `CCCCc1c(-c2ccc(OC)cc2)[nH]c2nccnc12` as the compound, how does the residual activity read?
A: 102%

Q: `Cn1c2ccccc2c2c3c(c4c5ccccc5n(CCC#N)c4c21)CNC3=O` was tested. Which residual activity did it give?
A: 97%

Q: `NCCNc1ncc(C(N)=O)c(Nc2cccc(C(F)(F)F)c2)n1` was tested. Which residual activity did it give?
A: 103%

Q: Which residual activity does the source give for `O=C1NC(=O)C(c2cn(CCCn3ccnc3)c3ccccc23)=C1Nc1ccccc1` here?
A: 121%

Q: For `COc1ccc(COc2ccc(Cc3cnc(N)nc3N)cc2OC)cc1`, which residual activity is on record?
A: 120%

Q: How did the residual activity turn out when `CC(C)N(CCC(=O)c1ccc2ccccc2c1)Cc1ccccc1` was run?
A: 133%

Q: `CN(C)S(=O)(=O)c1ccc2c(c1)/C(=C/c1cc3c([nH]1)CCCC3)C(=O)N2` was tested. Which residual activity did it give?
A: 100%

Q: How did the residual activity turn out when `O=C(Nc1nc2ccccc2n1CCN1CCOCC1)c1cccc([N+](=O)[O-])c1` was run?
A: 106%

Q: `NC(=O)c1ccc(-c2nc(-c3ccc4c(c3)OCCO4)c(-c3ccccn3)[nH]2)cc1` was tested. Which residual activity did it give?
A: 90%

Q: `O=C(c1cc2cc(O)ccc2[nH]1)c1cc2cc(O)ccc2[nH]1` was tested. Which residual activity did it give?
A: 72%

Q: How did the residual activity turn out when `c1ccc(-c2cnc(Nc3ccc(OCCN4CCCC4)cc3)s2)cc1` was run?
A: 110%

Q: With `Oc1cccc(-c2nc(N3CCOCC3)c3oc4ncccc4c3n2)c1` as the compound, how does the residual activity read?
A: 125%

Q: With `Nc1nccc(-c2c(-c3ccc(F)cc3)ncn2C2CCNCC2)n1` as the compound, how does the residual activity read?
A: 121%
